Test results published in PubChem BioAssay AID2380 (Sanford-Burnham Center for Chemical Genomics, 2010).
Screen size: about 330,000 compounds; about 960 (0.29%) were called active.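 How the source made its calls: active means compounds whose signal lies at least 3.5 SD above the mean of all wells on their plate; inactive means the rest.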 The entries come from a sample that favours actives as a whole.

Assay: inducers of MIN6 beta-cell proliferation, primary screen, ATP luminescence, uHTS (AID 2380);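 further: 0% = DMSO-treated cells in low-serum medium and 100% = 10% serum control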
Settings: MIN6 cells proliferation, ATPlite luminescence, 48 h; at 10 µM; active compounds read high; 100% = growth in 10% serum; cells starved in 0.2% serum

proliferation, active:
CCCNC(=O)CCn1nc(-c2ccccc2)c2ccccc2c1=O 9.9%
CCOC(=O)Nc1sc(C(=O)N(C)C)c(C)c1C(=O)OCC 7.91%
Cn1cc(CN2CCC(C(O)CCc3ccccc3)CC2)c(-c2ccccc2F)n1 (configuration not stated) 11.8%
O=C(Nc1ccc(F)cc1)C1CCCN(S(=O)(=O)c2ccc(-n3cnnn3)cc2)C1 (configuration not stated) 0%
N#Cc1cccc(CN2CCC(=O)N([C@H](CO)c3ccccc3)CC2)c1 14.7%
O=S(=O)(NCCOc1cccc2cccnc12)c1ccc(F)cc1 5.56%
COc1ccc(CCC(=O)c2ccc(OC)cc2)cc1 5.33%
S=C(Nc1cccc(Cl)c1)Nc1ccc2cn[nH]c2c1 0%
COc1ccc(CCn2c(=N)c(C(=O)NCc3ccco3)cc3c(=O)n4cccc(C)c4nc32)cc1 10.3%
CC/C(=N/Nc1ccccc1)c1cnnc(SC)n1 8.26%

proliferation, inactive:
COc1ccc(C)cc1Nc1nc(C)nc2c1oc1ccccc12 -4.77%
O=C(OCCN1CCOCC1)C1(c2ccccc2)CCCCC1 5.6%
COc1ccc(CCn2c(=N)c(C(=O)NCC3CCCO3)cc3c(=O)n4cccc(C)c4nc32)cc1OC (configuration not stated) -3.69%
COc1cccc(N=c2oc3c(C)ncc(CO)c3cc2C(N)=O)c1 -0.09%
O=C(CN1CCN(c2ccc(Cl)cc2)CC1)NCc1cccs1 0.22%
O=c1[nH][nH]c(C(F)(F)F)c1C=NCc1ccccc1Cl -0.46%
Cc1nn(C(C)C(=O)N2CCOCC2)c(=O)c2nn(-c3ccccc3)c(C)c12 (configuration not stated) -0.46%
CCCCn1c(N)c(N(CCOC)C(=O)c2cccc(S(=O)(=O)N3CCCCC3)c2)c(=O)[nH]c1=O 1.76%
Cn1c(=O)c2c(ncn2CC(COCc2ccccc2Cl)OCc2ccccc2Cl)n(C)c1=O (configuration not stated) -1.81%
CCCOC1CCCN(Cc2cn(C)nc2-c2ccccc2F)C1 (configuration not stated) 1.33%
N#Cc1cccc(CN2CCC(=O)N(CCO)CC2)c1 -4.43%
COc1ccc(N2CCN(C(CNS(=O)(=O)c3ccc(C)cc3)c3ccccc3)CC2)cc1 (configuration not stated) -4.55%
CC[C@@H]1Cc2cc(O)ccc2C2=C1c1ccc(O)cc1C[C@H]2CC -8.09%
O=C(O)c1cccc(S(=O)(=O)N2CC=C(c3ccccc3)CC2)c1 0.12%
CC(C)(C)C(=O)c1cnc(Nc2ccccc2)s1 -3.47%
COc1ccc(CN2CCNC(=O)C2CC(=O)NCc2cn[nH]c2-c2ccccc2)c(F)c1 (configuration not stated) 0.21%
CCn1c(=O)cc(SCC(=O)NCc2ccc3c(c2)OCO3)c2ccccc21 0.19%
C[n+]1cc(-c2ccccc2)oc1-c1ccccc1 -1.56%
COc1ccccc1N(C)C(=O)c1cc(S(=O)(=O)N2CCc3ccccc32)cn1C -2.09%
NC(=O)C1CCN(C2OC(=O)c3ccccc32)CC1 (configuration not stated) -1.61%
CCOC(=O)N1CCN(C(=O)c2ccc3c(=O)n(CCc4ccc(OC)c(OC)c4)c(=O)[nH]c3c2)CC1 2.68%
CN1C(=O)[C@H]2[C@@H](C3CC3)N3C(=O)CN(Cc4ccccc4)C(=O)[C@@]3(C)[C@H]2C1=O 3.27%
O=C(NCc1ccc2c(c1)OCO2)c1cc2c(s1)CS(=O)(=O)C2 -0.86%
Cc1cc(NC(=O)CSCC(=O)NC(C)c2ccccc2)no1 (configuration not stated) -3.94%
O=C(O)c1cc(S(=O)(=O)N(Cc2ccccc2)c2cccc(C(F)(F)F)c2)ccc1Cl -1%
COC(=O)Cn1nc(-c2ccccc2)c2cc(Cl)ccc21 -1.48%
Cc1cccc2c1-c1sc(C(=O)NCCCN3CCc4ccccc4C3)cc1CO2 -7.36%
Nc1[nH]c(=S)nc2nc(-c3ccccc3)c(-c3ccccc3)nc12 -5.91%
CCCCn1c(N)c(N(CC)C(=O)/C=C/c2ccco2)c(=O)[nH]c1=O -1.59%
CC(C)c1nnc(NC(=O)COC(=O)/C=C/c2ccc([N+](=O)[O-])cc2)s1 0.53%
COc1ccc(NC(=O)CNc2cc(S(=O)(=O)N3CCOCC3)ccc2N2CCOCC2)c(OC)c1 -0.63%
O=C(CN1CCN(c2ccc(Cl)cc2)CC1)c1ccccc1 -0.29%
CN(CC(=O)Nc1c(Cl)cccc1Cl)C(=O)c1ccncc1 -1.79%
CCOC(=O)C1(Cc2ccccc2C)CCCN(C(=O)CCc2c(C)noc2C)C1 (configuration not stated) 0.64%
O=C(NNC(=O)C(O)c1ccccc1)NC1CCCCC1 (configuration not stated) -1.83%
CC(C)(C)N(Cc1ccccc1)C(=O)c1ccncc1 -4.48%
CCC1(CC)NC(=O)N(CC(=O)OCC(=O)Nc2ccc(C(F)(F)F)cc2)C1=O -0.99%
COc1cccc(NC(=O)C2CCCN(c3ncnc4c3nc3n4CCCCC3)C2)c1 (configuration not stated) 5.62%
CCCC(NCC(=O)Nc1ccccc1C(=O)NC1CC1)c1ccccc1 (configuration not stated) -0.98%
CCC(C(=O)NC1CCCC1)N(C(=O)Cn1nnc(-c2ccc(C)o2)n1)c1ccc(OC)c(OC)c1 (configuration not stated) 5.41%
Cc1ccc2c(c1)N(C(=O)CCC(=O)NCc1cccnc1)CCO2 1.08%
O=C(c1ccc2c(c1)N(Cc1ccc(F)cc1)C(=O)c1ccccc1S2(=O)=O)N1CCN(c2ccccn2)CC1 -0.68%
C=CCn1nc(-c2ccccc2)c2c(C)onc2c1=O 2.27%
CC(C)Cc1nc(Nc2ccc(S(=O)(=O)N3CCCC3)cc2)c2nnn(Cc3ccccc3)c2n1 -0.74%
CC(=O)CC[C@@H](C)O[C@@H]1OC(C)[C@H](O)CC1O (some centres not stated) -5.25%
Cc1nn(CC(=O)Nc2ccc(N(C)C)cc2)c(C)c1[N+](=O)[O-] 3.2%
CC1(C)SC2c3ccccc3C(=O)N2[C@@H]1C(=O)NCc1ccco1 (some centres not stated) 0.14%
